# Screens: PubChem BioAssay, several laboratories
# Compounds with a hit are over-represented: about 2.7% of the library has one in this group of screens.
# Peg3 prom inh: Peg3 promoter activity inhibition; inhibition, % at 20 µM; actives 1.7% (n = 360,000); HeLa PEG-Prom luciferase reporter, luminescence, overnight;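 active = inhibition of at least 50% at 20 µM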
# TRPM1 prom inh: MITF TRPM1 promoter inhibition in SK-MEL-5 cells. inhibition, % at 12.5 µM. SK-MEL-5 TRPM1 promoter luciferase, 24 h. actives 0.83% (n = 330,000);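 active = mean inhibition across replicates of 60% or more, whatever share of single replicates reaches that level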
# HIF-2a block: HIF-2a inhibition; actives 0.72% (n = 360,000); inhibition, % at 18.8 µM; AID 624352; 786-0 RCC cells HIF-2a reporter, luciferase luminescence, overnight;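 active = inhibition of the luminescence signal of 40% or more relative to plate controls, in a single-dose primary screen at 18.75 µM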
# CF NFkB block: inhibitors of cystic fibrosis induced NF-kB. KKLEB NF-kB-GFP reporter, PAF-induced, GFP fluorescence overnight. inhibition, % at 5 µM. actives 0.86% (n = 360,000);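 active = at least 50% inhibition at 5 µM, scaled per plate between neutral and stimulator controls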;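 also: PAF is a Pseudomonas aeruginosa culture filtrate used as stimulus; plate controls were PAF-stimulated DMSO wells for no effect and unstimulated DMSO wells for full effect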
# KKLEB tox: reduces viability of KKLEB cystic fibrosis airway cells; KKLEB CF airway cells viability, ATPlite luminescence, overnight; hits give low values; cells stimulated with P. aeruginosa culture filtrate; activity change (cytotoxicity), % at 5 µM; actives 0.36% (n = 360,000);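 active = corrected activity change at or below -50% at 5 µM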
# Shn3 3UTR inh: Schnurri-3 reporter inhibition in Clone20 osteoblasts | Clone20 osteoblast Shn3 3'UTR firefly luciferase, 24 h | actives 0.52% (n = 360,000) | AID 588674 | inhibition, % at 12.5 µM;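 active = mean inhibition of at least 75% with every replicate also reaching 75%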;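 also: 0% = median of neutral control wells and 100% = pilot-screen positive control compound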
# Numbers without * were called inactive; ? = inconclusive; / = no result given; ! = a repeat was not active.
SMILES,Peg3 prom inh,TRPM1 prom inh,HIF-2a block,CF NFkB block,KKLEB tox,Shn3 3UTR inh
N#CC(C#N)=NNc1ccc([N+](=O)[O-])cc1,-41,-2,-8,57*,-26,13
Cc1ccc(Nc2cc(=O)n(C)c(=O)[nH]2)cc1C,9,/,2,-8,11,3
Cc1csc(NC(=O)NCC2CCCC(CNC(=O)Nc3nc(C)cs3)C2)n1 (stereo unspecified),-134,-5,-121,14,-7,-27
Cc1nc(N2CCN(c3ccccn3)CC2)c2c(C)c(C(=O)N3CCN(c4ccccc4F)CC3)sc2n1,72*,6,12,12,-17,-2
COc1ccc(-c2coc3c(C(=O)NCc4ccc(OC)c(OC)c4)cccc23)c(C)c1,9,/,17,19,-15,90*
COc1ccccc1-c1nnc2sc(C3CCCCC3)nn12,7,0,-3,3,5,12
O=C(N/N=C/c1c(O)ccc2ccccc12)c1ccc[n+](CCO)c1,4,4,21,-21,5,13
CCOC(=O)[C@]12CCC=C1N(Cc1ccco1)C(=O)[C@H](CC(=O)NCc1cccc3ccccc13)C2,/,/,2,/,/,/
COCCNC(=O)C1CCCN(Cc2ccccc2-c2ccccc2)CC1 (stereo unspecified),-7,/,10,-6,10,0
C=C1C(=O)C=C2CN(C(=O)c3ccccc3)[C@@](Cc3ccc(F)cc3)(C(=O)OC)[C@@H]12,99*,99*,97*,75*,-91*,95*
CCOC(=O)/C(=C/c1ccc(OC(=O)c2ccncc2)cc1)C(C)=O,6,8,10,8,-4,16
CC1CN(c2nc(-c3ccc(Br)cc3)nnc2-c2ccccc2)CC(C)N1 (stereo unspecified),62*,23,-60,14,-10,10
Cc1ccccc1N=Nc1ccc(O)c2ncccc12,22,76*,1,-9,10,?
COc1ccc(C2CC(c3ccc4ccccc4c3)=NN2C(=O)CNC2CCCCC2)cc1 (stereo unspecified),90*,-2,-104,30,-31,13
COc1cc(/C=N/NS(=O)(=O)c2ccc(C)cc2)ccc1OCc1ccc(C(=O)O)cc1,-20,72*,32,11,-16,25
Cc1cn([C@H]2C[C@H](O)[C@@H](CNCc3ccc(F)c(N4CCOCC4)c3)O2)c(=O)[nH]c1=O,0,/,-6,0,-1,-7
COc1cc(OC)cc(C(=O)NC(=S)Nc2cc3oc4ccccc4c3cc2OC)c1,38,8,6,55*,-52*,9
O=[N+]([O-])c1ccc(O)c(Nc2ncnc3ccc(Br)cc23)c1,20,18,-4,58*,-38,18
O=C(/C=C/c1ccccc1)c1ccc2ccccc2c1,78*,-52,-220,-24,8,-61
O=C(OCC(O)C1OC(c2ccccc2)OC(COC(=O)c2ccccc2)C1O)c1ccccc1 (stereo unspecified),22,/,-2,-48,5,19
CN(Cc1ccccc1)C(=O)CN1CCN(S(=O)(=O)c2ccccc2F)CC1,18,/,-7,-36,15,-1
N/C(Cc1ccc([N+](=O)[O-])cc1)=N\OC(=O)c1ccc2ccccc2c1,81*,13,-66,16,-8,-2
OCCN1CCN(C2Cc3cc(Cl)ccc3Sc3ccc(Cl)cc32)CC1 (stereo unspecified) (tested in a mixture with another compound),65*,-2,13,17,-16,-24
Nc1c(N(CCCO)C(=O)CCCN2C(=O)c3cccc4cccc(c34)C2=O)c(=O)[nH]c(=O)n1Cc1ccccc1,-6,-2,-13,14,-8,-3
N=c1c2c(n(Cc3ccc(Cl)cc3)c3c1CCC3)CCC2,26,64*,6,30,-14,79
SMILES,Peg3 prom inh,TRPM1 prom inh,HIF-2a block,CF NFkB block,KKLEB tox,Shn3 3UTR inh
COc1ccc(CN2CC[C@@H]3CN(C(C)=O)[C@H](c4ccccc4Br)C[C@@H]32)cc1,12,/,-11,15,-7,-11
N#C/C(=C/c1ccc(-c2ccc([N+](=O)[O-])cc2)o1)c1nnc(N2CCOCC2)n1-c1ccccc1,67*,15,-8,-19,-3,3
CCCC1CCC(C(=O)n2nc(N)c3cc4ccc(OC)cc4nc32)CC1 (stereo unspecified),9,/,15,36,3,-2
Cc1nc(NCCc2ccc(F)cc2)c(C#N)c(C)c1[N+](=O)[O-],51*,17,-7,-2,12,-6
COc1ccc(C)cc1N=Nc1ccc(O)c2ncccc12,49,72*,22,10,-7,90*
COc1cc(F)ccc1-c1csc(C(C)(NC(C)=O)c2ccccc2)n1 (stereo unspecified),1,/,1,20,-2,-14
CCc1ccc(OCC(=O)NC(NC(=S)Nc2ccc(Cl)cc2)C(Cl)(Cl)Cl)cc1 (stereo unspecified),52*,30,15,27,-16,86*
COc1cc(OC)c(OC)cc1/C=N/Nc1ncnc2c1[nH]c1ccccc12,89*,-9,5,30,-29,-3
C=CCC[C@@H](Cc1ccc(F)cc1)C(=O)OC[C@@H](Cc1c[nH]c2ccccc12)NC(=O)[C@H](CC=C)CC(=O)N(CCO)Cc1ccccc1,52*,10,6,27,-2,50
CCOC(=O)C1(C)CCN1C(=O)c1ccc(Cl)nc1 (stereo unspecified),-3,/,6,-21,3,-23
CS(=O)(=O)N1N=C(c2cccs2)CC1c1ccccc1O (stereo unspecified),7,-1,16,2,-1,10
O=C(Nc1ccc(Br)c(C(F)(F)F)c1)c1ccc(C(F)(F)F)cc1,-48,/,-274,65*,-69*,-13
COC(=O)COc1ccc(S(=O)(=O)N2CCN(c3ccc(OC)cc3)CC2)cc1,4,-14,8,22,-8,-1
COc1ccc(C(=O)c2ccc(N(C)C)cc2)c(OC)c1,-6,-8,-64,17,-13,-6
OC(CNCCC(c1ccccc1)c1ccccc1)COc1ccccc1 (stereo unspecified),60*,5,13,7,-11,10
COc1cc(OC)c2c(-c3cccc(-c4ccc(O)cc4)c3)cc(=O)oc2c1,-2,36,5,13,-2,6
CC1=C(C(=O)N2CCOCC2)CC(CC(=O)NC2CCCCC2)C(=O)N1CCCN1CCCC1=O (stereo unspecified),-20,/,8,18,0,-7
